# Reference: PubChem BioAssay AID793 (The Scripps Research Institute Molecular Screening Center, 2007)
# Out of some 140,000 compounds screened, about 1,400 (1%) were called active. Rule as the data show it: active = inhibition above about 17%; inactive = the rest. The list comes from a sample in which actives are over-represented; it also holds similar structures and randomly drawn compounds.
# Biological target: Neuropeptide Y receptor type 2 (Homo sapiens) (UniProt P49146)
# Experiment: blockers of human neuropeptide Y Y2 receptor – cell-based, primary screen (AID 793);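 also: 0% = vehicle with agonist challenge and 100% = reference antagonist with challenge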
# Settings: NPY-Y2 expressing cells, antagonist mode; at 2.7 µM; active compounds read high
# Neuropeptide Y receptor type 2 (Homo sapiens), sequence (P49146 whole entry, looked up): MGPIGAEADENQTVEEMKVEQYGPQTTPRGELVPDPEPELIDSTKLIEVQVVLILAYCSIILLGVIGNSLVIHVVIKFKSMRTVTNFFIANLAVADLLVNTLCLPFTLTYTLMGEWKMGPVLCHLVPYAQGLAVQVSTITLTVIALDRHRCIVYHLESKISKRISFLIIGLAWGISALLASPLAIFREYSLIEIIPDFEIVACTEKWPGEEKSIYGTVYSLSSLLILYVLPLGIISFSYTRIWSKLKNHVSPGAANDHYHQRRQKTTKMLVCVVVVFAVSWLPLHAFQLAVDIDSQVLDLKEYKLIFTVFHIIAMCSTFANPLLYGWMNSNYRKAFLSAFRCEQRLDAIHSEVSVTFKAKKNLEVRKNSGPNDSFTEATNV
row,SMILES,inhibition
1,COc1ccc(OC)c2c(N)c(C#N)c(C(F)(F)C(F)(F)F)nc12,-1.33% (inactive)
2,COc1ccc(-c2oc3ncn(Cc4ccco4)c(=N)c3c2-c2ccc(OC)cc2)cc1,18.1% (active)
3,O=C(CCN1C(=O)c2ccccc2C1=O)Nc1ccncc1,1.5% (inactive)
4,O=c1c2ccccc2nc2n1C1(CCCCC1)Cc1ccccc1-2,21.2% (active)
5,Cc1nc(Cl)c2oc3ccccc3c2n1,4.04% (inactive)
6,Cc1cc(C)nc(NC(=O)c2cccc([N+](=O)[O-])c2)c1,2.05% (inactive)
7,Cc1cccc(OCCNC(=O)CSc2ccc(C(F)(F)F)cc2[N+](=O)[O-])c1,12.7% (inactive)
8,O=[N+]([O-])c1ccc(N2CCN(c3ccc(O)cc3)CC2)c(Cl)c1,-2.81% (inactive)
9,COc1ccc(/C=C(/CC(=O)Nc2ccc(C)cc2)c2nc3ccccc3s2)cc1,3.93% (inactive)
10,COc1ccccc1N1CCN(CC(=O)NC(=O)NCc2ccco2)CC1,2.56% (inactive)
11,O=C(NCc1cccnc1)c1ccc(CS(=O)(=O)c2ccc(Br)cc2)o1,-0.12% (inactive)
12,O=C(CC1CCCCC1)Nc1c2c(nn1-c1ccc(F)cc1)CS(=O)(=O)C2,21.6% (active)
13,CCC(=O)Nc1nc2ccccc2n1Cc1ccccc1C,3.41% (inactive)
14,COc1ccc(C(=O)CSc2nnc(COc3ccccc3)n2Cc2ccco2)cc1,16.4% (inactive)
15,CCC(C)(C)NC(=O)c1cc([N+](=O)[O-])ccc1N1CCCCC1,0.52% (inactive)
16,CCN(CC)S(=O)(=O)c1cccc(-c2n[nH]c(=S)n2/N=C/c2ccc(C(=O)OC)cc2)c1,-0.07% (inactive)
17,S=C(NCC1COc2ccccc2O1)Nc1ccc(Br)cc1 (stereo not given),6.55% (inactive)
18,Cc1ccccc1OC(=O)Cn1c(C(F)(F)F)nc2ccccc21,20.2% (active)
19,O=C(Nc1ccccc1)N1CCN(Cc2ccccc2)CC1,0.29% (inactive)
20,Nc1nnc(SCC(=O)Nc2ccc3nc(SCC(=O)Nc4ccccc4)sc3c2)s1,4.56% (inactive)
21,O=C(Nc1c2c(nn1-c1ccc(F)cc1)CS(=O)C2)C12CC3CC(CC(C3)C1)C2 (stereo not given),2.38% (inactive)
22,O=C(Nc1ccccc1)OCc1cn(-c2ccc(Cl)cc2)nn1,12% (inactive)
23,O=C(c1ccc(CSc2ccccc2)cc1)N1CCCCCC1,4.41% (inactive)
24,c1ccc(-c2oc3ncnc(N4CCOCC4)c3c2-c2ccccc2)cc1,4.38% (inactive)

row,SMILES,inhibition
1,CC(=O)NC(C)c1nc2ccccc2n1Cc1ccccc1F (stereo not given),2.02% (inactive)
2,CCOc1ccc(NC(=O)c2ccc(CSc3nnnn3C)cc2)cc1,1.22% (inactive)
3,COC(=O)C(NC(=O)c1ccc(OC)cc1)(Nc1ncc(S(=O)(=O)c2ccc([N+](=O)[O-])cc2)s1)C(F)(F)F (stereo not given),0.75% (inactive)
4,CCCOc1ccc(C(=O)C(CCC(CNCC)C(=O)c2ccc(OCCC)cc2)CNCC)cc1 (stereo not given),30.9% (active)
5,O=C1CCCC(O)=C1C=NCCc1ccccc1,1.66% (inactive)
6,O=C(COC(=O)Cn1cnc2ccccc21)Nc1cccc2c1C(=O)c1ccccc1C2=O,4.37% (inactive)
7,c1cncc(-c2nnc3n2C2(CCCCC2)Cc2ccccc2-3)c1,1.77% (inactive)
8,CC(NC(=O)c1cccc2ccccc12)c1ccc2c(c1)CCCC2 (stereo not given),5.32% (inactive)
9,Nc1nonc1-c1nc2ccccc2n1CCC(=O)O,3.2% (inactive)
10,CCOC(=O)C(C)Sc1nc2ccccc2c(=O)n1CC1CCCCC1 (stereo not given),18.5% (active)
11,COc1ccc(NC(=O)c2cccc(NC(=O)c3ccco3)c2)c(OC)c1,3.21% (inactive)
12,COc1ccc(-c2nc3ccccc3n2CCC(C)C)cc1OC,19.5% (active)
13,Cc1ccccc1NC(=O)c1ccc(COc2ccc3c(C)cc(=O)oc3c2)cc1,1.18% (inactive)
14,COc1ccc(Cn2c(-c3ccc(Cl)cc3)c[n+]3ccccc23)cc1,1.35% (inactive)
15,COc1ccc(/C=N/N=C/c2c[nH]c(=O)c(C#N)c2Nc2ccccc2)cc1,3.81% (inactive)
16,COc1ccnc(Oc2ccccc2)n1,1.08% (inactive)
17,CN(CC(=O)Nc1ccc(S(=O)(=O)N2CCCC2)cc1)Cc1ccc(Cl)c(Cl)c1,1.24% (inactive)
18,O=C(NCCOc1ccccc1)c1ccccc1,0.21% (inactive)
19,Cc1cccc(C)c1NC(=O)C(c1ccccc1)N1CC(=O)Nc2ccccc21 (stereo not given),1.93% (inactive)
20,COc1cccc(NC(=O)Cc2ccc(C)cc2)c1,3.66% (inactive)
21,O=C(Nc1nnc(C2COc3ccccc3O2)o1)c1ccc(F)cc1 (stereo not given),7.93% (inactive)
22,COCCN1C(=O)N[C@@H](c2ccccc2)C(C(=O)OC)=C1C,1.37% (inactive)
23,Cc1ccc(-n2nc3c(c2NC(=O)CCC2CCCCC2)CS(=O)C3)cc1 (stereo not given),6.05% (inactive)
24,Cc1cc(C(=O)N/N=C/c2cc([N+](=O)[O-])cc(C)c2O)n[nH]1,9.9% (inactive)

row,SMILES,inhibition
1,Nc1nc(SCc2ccc([N+](=O)[O-])cc2)c2ncn(C3OC(CO)C(O)C3O)c2n1 (stereo not given),1.64% (inactive)
2,COc1ccc(-c2nn(-c3ccccc3)cc2C(=O)Nc2nc(CC(C)=O)ns2)cc1,-0.9% (inactive)
3,CC(C)N1C(=O)N(c2ccccc2)C(C)(O)CC1(C)C (stereo not given),-1.03% (inactive)
4,CC(C)(C)NC(=O)NC(=O)COC(=O)Cn1c(C(F)(F)F)nc2ccccc21,6.71% (inactive)
5,CCCC/S(C)=N/S(=O)(=O)c1ccc(C)cc1 (stereo not given),1.98% (inactive)
6,NC(=O)COc1ccc2c3c(c(=O)oc2c1)CCCCC3,0.83% (inactive)
7,COc1ccc(/C=N/NC(=O)c2ccccc2)cc1OS(=O)(=O)c1ccccc1,0.26% (inactive)
8,COC(=O)c1ccc(CSc2nc3cc(Cl)ccc3o2)cc1,21.5% (active)
9,N#CCOc1ccc(C2=NO[C@@H]3[C@@H]4C[C@@H]([C@H]5C(=O)N(c6ccc7c(c6)OCO7)C(=O)[C@@H]45)[C@H]23)cc1,3.09% (inactive)
10,CCOc1ccc(S(=O)(=O)NCC2CCCO2)cc1 (stereo not given),2.22% (inactive)
11,O=C(CC(O)(C(F)(F)F)C(F)(F)F)Nc1ccc(Cl)c(Cl)c1,24.4% (active)
12,CCNc1ccc(C(=O)OCC(=O)N2c3ccccc3NC(=O)C2(C)C)cc1[N+](=O)[O-],0.27% (inactive)
13,Cc1ccc(/C=N/NC(=O)c2sccc2OCc2ccc(F)cc2)cc1,25.7% (active)
14,Cn1c(=N)n(CC(O)c2ccccc2)c2ccccc21 (stereo not given),6.24% (inactive)
15,C=CCn1c(=N)n(CC(O)COc2ccc(OC)cc2)c2ccccc21 (stereo not given),10.5% (inactive)
16,OCCCN1c2ccccc2Nc2nnc(-c3ccccc3)cc21,3.77% (inactive)
17,CCCc1[nH]nc2c1C(c1ccc(Br)s1)C(C#N)=C(N)O2 (stereo not given),53.5% (active)
18,Cc1ccc(C(C(=O)NCc2ccco2)N(CC2CCCO2)C(=O)Cn2nnc3ccccc32)cc1 (stereo not given),5.64% (inactive)
19,O=C(C(=O)N1CCc2ccccc2C1)N1CCc2ccccc2C1,-0.59% (inactive)
20,c1ccc2c(c1)OCC(CNc1ncnc3nc[nH]c13)O2 (stereo not given),-0.22% (inactive)
21,O=C(CN1C(=O)NC2(CCCCCC2)C1=O)NCc1cccs1,-3.2% (inactive)
22,CCCCOc1ccc(C(=O)NN2CCN(C)CC2)cc1,0.95% (inactive)
23,CCOC(=O)C1=C(C)NC(=O)NC1c1ccccc1 (stereo not given),0.94% (inactive)
24,Cc1nc(SCc2ccc(F)cc2)c([N+](=O)[O-])[nH]1,6.36% (inactive)

row,SMILES,inhibition
1,N#Cc1ccc(C(c2nnnn2CCc2ccccc2)N2CCCCCC2)cc1 (stereo not given),17.9% (active)
2,N=c1c2c(-c3ccccc3)c(-c3ccccc3)n(Cc3ccccc3)c2ncn1CCCO,72.4% (active)
3,Cc1ccc(OCC(=O)Nn2cnc3ccccc32)cc1,2.86% (inactive)
4,COC(=O)c1ccc(CSc2nncn2C)cc1,3.48% (inactive)
5,N/C(=N\OC(=O)CCc1ccccc1)c1ccc(Cl)cc1,4.22% (inactive)
6,COc1ccc(C(=O)Nc2c(Cl)cc(Cl)cc2C(=O)N2CCC(C)CC2)cc1,3.91% (inactive)
7,NC(=O)CC[C@@H]1NC(=O)[C@@H]2CCCN2C(=O)c2cc([N+](=O)[O-])cc(F)c2NCCC[C@@H](C(N)=O)NC1=O,-1.38% (inactive)
8,COc1ccc2c(c1)C(C)=CC(C)(C)N2C(=O)CNCc1ccc2c(c1)OCO2,26.6% (active)
9,CCOC(=O)COc1ccc([N+](=O)[O-])cc1,1.59% (inactive)
10,COCCCNCCOCCOc1ccc(Cl)cc1Br,3.88% (inactive)
11,CC1CN(S(=O)(=O)c2ccc(C(=O)Nc3sccc3C(N)=O)cc2)CC(C)O1 (stereo not given),-0.61% (inactive)
12,CCOn1c(SC(C)C)nc2ccccc2c1=O,7.2% (inactive)
13,CC(Sc1nc2ccccc2c(=O)n1Cc1ccco1)C(=O)c1ccccc1 (stereo not given),6.17% (inactive)
14,COc1cccc(NC(=O)CC(c2ccc(OC(C)C)cc2)c2ccccc2OC)c1 (stereo not given),4.56% (inactive)
15,COC(=O)c1cc2occc2n1Cc1nc(-c2ccccc2C)oc1C,11.1% (inactive)
16,COc1ccc(-c2noc(-c3ccc(C)cc3)n2)cc1,2.85% (inactive)
17,COCCNC(=O)C(c1ccc(C)o1)N(Cc1ccccc1)C(=O)Cn1nnc2ccccc21 (stereo not given),2.71% (inactive)
18,O=C(NC(Nc1nc2ccc([N+](=O)[O-])cc2s1)(C(F)(F)F)C(F)(F)F)c1ccccc1,29.6% (active)
19,CN(C)c1ccc(/C=N/NC(=O)c2ccc(Cn3cc(Br)cn3)o2)cc1,-0.65% (inactive)
20,C=CCNCCCCOc1ccccc1,28.3% (active)
21,CCOc1cc(CNCc2ccccn2)ccc1OCC(=O)NC(C)(C)C,2.66% (inactive)
22,COc1cccc(-c2ccc(C#N)c(SCC(=O)NCCc3ccc(Cl)cc3)n2)c1,18.3% (active)
23,O=C(CN1C(=O)NC(Cc2ccccc2)(Cc2ccccc2)C1=O)NCC1CCCCC1,80.5% (active)
